The whole screen tested about 2,100 compounds, of which about 480 (23%) were called active. Another 5% or so got no clear call; they are omitted.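 The calls were made as follows: active = fitted curve reaches 40% activation at or below the top valid concentration, in every replicate test; inconclusive = replicate tests disagree on the call; inactive = the rest, including activity in the opposite direction.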 Not all results are given here. Potency and affinity values are given separately.
assay: PGC1a acetylation increase, cellular AlphaLISA – cell-based, cherry-picked samples, set 6, dose response (AID 720513); settings: U2OS PGC1a acetylation AlphaLISA, overnight, 0 = neutral, -100 = inhibitor control; series mostly up to 19.5 µM; activation (acetylation increase): at the top concentration;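 also: cells made to overexpress flag tagged PGC1a plus GCN5 acetyltransferase by viral infection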

Activation (acetylation increase), inactive:
CN1C[C@H](C(=O)N[C@]2(C)O[C@@]3(O)[C@@H]4CCCN4C(=O)[C@H](Cc4ccccc4)N3C2=O)CC2c3cccc4[nH]cc(c34)C[C@H]21 (some centres not stated) -13.6%
O=C(Nc1cccc(F)c1)N1C[C@@H]2N[C@H](C1)C2c1ccc(-c2ccc(F)cc2)cc1 (some centres not stated) -61.4%
C[C@H](CO)N1C[C@H](C)[C@H](CN(C)S(C)(=O)=O)Oc2ncc(-c3cc4ccccc4o3)cc2C1=O 15.1% [at 18 µM]
O=C(Nc1nc2ccccc2[nH]1)c1ccc(Cl)c(S(=O)(=O)N2CCCC2)c1 32%
CC(C)[C@H](NC(=O)NCc1cccs1)C(=O)O 11.6%
CCOc1ccnc(OCC)c1Br 4.57%
C[C@@H]1CN([C@H](C)CO)C(=O)c2cc(NS(C)(=O)=O)ccc2O[C@@H]1CN(C)S(=O)(=O)c1ccc(Cl)cc1 24.6%
CCN1CCN(Cc2ccc(NC(=O)c3ccc(C)c(NC(=O)c4c[nH]c5cc(C(F)(F)F)ccc5c4=O)c3)cc2C(F)(F)F)CC1 -97.3%
Cc1ccccc1S(=O)(=O)NCC[C@@H]1CC[C@@H](NC(=O)C2CCOCC2)[C@H](CO)O1 -0.888%
COCCSc1ccccc1C(=O)Nc1cc(C)on1 -34.8%
Cn1nnnc1SC1CC(=O)N(c2ccccc2)C1=O (configuration not stated) 31.9%
CN(C)C(=O)c1ccc(-c2ccc([C@@H]3[C@H]4CN(C(=O)CC5CC5)CC(=O)N4[C@H]3CO)cc2)cc1 8.08%
OC(c1ccc(Cl)cc1Cl)C(Cc1cccnc1)n1cncn1 (configuration not stated) 20%
OC(c1cc(-c2ccc(Cl)cc2)nc2ccccc12)C1CCCCN1 (configuration not stated) 34% [at 10 µM]
COc1ccc2c(c1)sc1nc(-c3ccccc3)cn12 31.5%
COc1ccc2c3c(n(C)c2c1)[C@H](CO)NCC31CCN(Cc2cc(F)ccc2F)CC1 35.2%
Cc1ccc(C(=O)NNC(=O)c2cccc(Br)c2)cc1 10.6%
Cc1ccccc1NC(=O)CC1c2ccccc2CC(C)(C)N1C (configuration not stated) 22.8%
CN1CCN(C(=O)c2sc(=S)n(-c3ccccc3)c2N)CC1 8.38%
CCN1CCN(c2nnc(-c3ccccc3)c3ccccc23)CC1 11.4%
O=C1c2ccccc2-c2c1cccc2C(=O)N1CCN(C(=O)c2ccco2)CC1 -5.11%
Cc1cc(C)c2nc(N3CCCC(C(=O)N4CCC(C(N)=O)CC4)C3)sc2c1 (configuration not stated) 12.2%
Cc1ccc(S(=O)(=O)N2CCN(C(=O)CSc3nc4ccccc4c(=O)[nH]3)CC2)c(C)c1 38.8% [at 10 µM]
O=C(COc1ccccc1)N1CCN=C1SCc1ccccc1 104%
Cn1nc(-c2ccccc2F)c2cc(C(=O)N3CCN(C(=O)c4ccco4)CC3)sc21 32.2%
Cc1cc(C)cc(C(=O)Nc2ccc3[nH]c(=O)[nH]c3c2)c1 1.98%
COc1cccc(N2CCN(c3ncnc4c3[nH]c3ccc(F)cc34)CC2C)c1 (configuration not stated) -116%
C=CCOc1ccccc1CNc1ccc2[nH]c(=O)[nH]c2c1 0.715%
O=C(C[C@H]1C=C[C@H](NC(=O)Nc2ccc(C(F)(F)F)cc2)[C@@H](CO)O1)NCc1ccccn1 36.2%
O=C(Cc1ccccc1)N1N=C(c2ccncc2)CC1(O)C(F)(F)F (configuration not stated) 18.2%
COc1ccc(S(=O)(=O)N2CCN(C(=O)c3cccs3)CC2)cc1OC 23.8%
CC(=O)c1cccc(-n2nnnc2SCC(=O)NNC(=O)C(C)C)c1 27.3%
C[C@H](CO)N1C[C@H](C)[C@H](CN(C)S(=O)(=O)c2ccc(F)cc2)Oc2ncc(-c3cccc(C(=O)N(C)C)c3)cc2C1=O 5.12%
Cc1nonc1NC(=O)CSc1nc(C2CCCCC2)nc2ccccc12 -21.9%
CC(C)(CO)CNc1ccn2nccc2n1 9.81%
O=C(CSC1=NS(=O)(=O)c2ccccc2N1)Nc1ccc(F)cc1 -19.9%
Cc1cccc(C)c1NC(=O)CS(=O)CC(=O)Nc1ccc(F)cc1F (configuration not stated) -14.8%
O=C1C=CCCN1C(=O)/C=C/c1cccc(Br)c1 -88.3%
Cn1nnnc1Sc1ncnc2scc(-c3ccc(C#N)cc3)c12 -92.1%
COc1ccc2cc(CN(Cc3ccco3)C(c3nnnn3C3CCCCC3)C(C)C)c(=O)[nH]c2c1 (configuration not stated) 8.69%
O=C(c1cccs1)N(Cc1ccccn1)Cc1ccco1 36.3%
COCCN(C(=O)COC(=O)Cc1cccc(OC)c1)c1c(N)n(Cc2ccccc2)c(=O)[nH]c1=O -0.707%
O=C1CCCc2ccccc2N1Cc1ccc(Cl)cc1Cl 33.4%
CCOC(=O)CSc1nnc(-c2ccc(OC)cc2)n1CC 37.5%
CCN(C(=O)CSc1nnc(-c2cccs2)n1N)c1c(N)n(Cc2ccccc2)c(=O)[nH]c1=O -1.94%
CC1(C)CC2(CCO1)OC(=O)CC2C(=O)Nc1cccc2ccccc12 (configuration not stated) 2.06%
CO[C@H]1CN(C)C(=O)c2cc(NC(=O)c3ccccc3F)ccc2OC[C@@H](C)N(C(C)=O)C[C@@H]1C -15.3%
CCN(CC)c1ccc(NC(=O)c2ccc(NC(=O)C3CCCO3)cc2)c(C)c1 (configuration not stated) 23.6%
COc1ccc(C(=O)Nc2ccc3c4c(cccc24)CC3)cc1 3.87%
CC(C)CNC(=O)c1coc(=O)c(Br)c1 8.17%
O=C(NCCN1CCOCC1)c1ccc(=O)oc1 6.38%
O=C(OCCCN1CCCCC1)c1ccc(O)cc1 31.7%
Cc1ccc(S(=O)(=O)N(C)c2ccc(OC(C)C(=O)N3CCCC3)cc2)cc1C (configuration not stated) 27.2%
OC[C@@H]1[C@@H](c2ccc(C#CC3CCCC3)cc2)[C@H]2CN(CCC(F)(F)F)CCCCN12 -96.8%
C[C@@H]1CN([C@H](C)CO)C(=O)CCCn2cc(nn2)CO[C@@H]1CN(C)C(=O)Nc1cccc2ccccc12 17.8% [at 21 µM]
C[C@H]1CN([C@@H](C)CO)C(=O)c2cccc(NC(=O)Nc3ccc(C(F)(F)F)cc3)c2O[C@H]1CN(C)C(=O)Nc1cccc2ccccc12 -76.5%
C[C@@H]1CN([C@@H](C)CO)C(=O)c2ccccc2-c2ccccc2CO[C@@H]1CN(C)C(=O)Nc1cccc(Cl)c1Cl 9.37%
Cc1cc2c(c(/C=C/C(=O)c3ccccc3)c1)OC1(C=C2)Oc2ccccc2C(=O)N1C (configuration not stated) -61.7%
N#Cc1c(N)c(C(=O)c2ccccc2)n2ccccc12 -23.1%
CC1(C)CC(=O)C=C(NCc2ccco2)C1 23.6%
CSc1n[nH]c(NCc2ccccc2)n1 32.7%
COC1(C)CN(Cc2ccccc2Br)[C@H](/C=C/c2ccccc2)[C@H](Cc2ccccc2)O1 (some centres not stated) 8.05%

From PubChem BioAssay AID720513 (Broad Institute, 2013)
